# Measured values taken from PubChem BioAssay AID652062 (Broad Institute, 2013).
# Among all 1,400 compounds or so, about 1,100 (79%) were called active.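 How the source made its calls: active means fitted half-maximal concentration of a falling signal no higher than twice the top valid dose in every test run; inconclusive means runs disagree, or flat partial inhibition, or poor fit; inactive means every run inactive: flat, wrong direction, or potency beyond limit.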 So high a share suggests a set chosen from earlier hits. A selection follows. Potency and affinity values are given separately.
# Assay: HIV-1 AD8 envelope cell-cell fusion blockers – cherry-pick, dose response (AID 652062)
# Settings: HeLa-AD8 Env / CEM-CCR5 cell fusion, luciferase; at 35 µM (top of the series) unless noted
row,SMILES,"activity change, negative = inhibition"
1,C[C@H]1CN([C@@H](C)CO)S(=O)(=O)c2ccc(-c3cccc(F)c3)cc2O[C@H]1CN(C)S(=O)(=O)c1ccccc1,-18.9%
2,CCOC(=O)C(C)Oc1cccc2c(=O)n(CC(=O)NCCc3ccc(OC)c(OC)c3)ccc12 (stereo not given),3.5%
3,CC(C)(C)c1ccc(-n2ncc3c2CCCC3NC(=O)CN2CCCC2=O)cc1 (stereo not given),-53.4%
4,c1ccc(CSc2nnc([C@@H]3CCCN3)o2)cc1,25%
5,Cc1ccccc1S(=O)(=O)NC(=O)C1(C)CCN1C(=O)CCc1ccc(Cl)cc1Cl (stereo not given),-6.19%
6,C[C@H](CO)N1C[C@H](C)[C@H](CN(C)Cc2ccccc2)Oc2c(NC(=O)Nc3ccc4c(c3)OCO4)cccc2C1=O,19.6% [at 16 µM]
7,CNC[C@H]1Oc2c(NC(=O)Nc3ccc(C(F)(F)F)cc3)cccc2C(=O)N([C@@H](C)CO)C[C@H]1C,50.6%
8,CC(C)CC#Cc1ccc2c(c1)O[C@@H](CN(C)C(=O)C1CCCCC1)[C@H](C)CN([C@@H](C)CO)S2(=O)=O,-88.1%
9,CCOc1ccc2c(c1)-c1c(ssc1=S)C(C)(C)N2C(=O)c1ccco1,-10.3%
10,COc1cc(OC)cc(C(=O)N[C@H](C(=O)NCCc2c[nH]c3ccccc23)C(C)C)c1,-23.6%
11,C[C@H]1CN([C@@H](C)CO)C(=O)Cc2cc(N(C)C)ccc2O[C@H]1CN(C)Cc1ccc(Cl)c(Cl)c1,15.3%
12,C[C@H]1CN([C@@H](C)CO)C(=O)c2cc(NS(C)(=O)=O)ccc2O[C@@H]1CN(C)Cc1ccc(Cl)c(Cl)c1,37.5%
13,C[C@@H]1CN([C@@H](C)CO)C(=O)c2cccc(NS(=O)(=O)c3ccc(F)cc3)c2O[C@@H]1CN(C)Cc1ccc(-c2ccccc2)cc1,44.3% [at 16 µM]
14,Cn1cc(S(=O)(=O)N2CCOCC2)cc1C(=O)Nc1cccc(Cl)c1,-9.96%
15,COc1ccc(-c2nn(C)c(=O)c3ccccc23)cc1NC(=O)Cn1nc(C)c2ccccc2c1=O,6.7%
16,Cc1cc(C(C)(C)C)oc1C(=O)N(CC(=O)NC1CCCC1)Cc1ccc(Cl)cc1,-9.64%
17,Cc1ccccc1-n1c(=O)c2ccccc2n2cnnc12,40.3%
18,CCOC(=O)C1CCN(C(=O)c2ccc3c(c2)C(=O)N(c2ccccc2C)C3=O)CC1,68.2%
19,CCN(CC)CCN(C(=O)c1cc(Cl)sc1Cl)c1nc2cc3c(cc2s1)OCO3,54.2%
20,O=C(NCC[C@@H]1CC[C@@H](NS(=O)(=O)c2ccccc2F)[C@@H](CO)O1)c1ccc(F)cc1,36%
21,Cc1nc2sc(C(c3ccco3)N3CCC(Cc4ccccc4)CC3)c(O)n2n1 (stereo not given),111%
22,O=C(CNC(=O)c1cccc(-n2cccc2)c1)Nc1ccccc1Br,4.51%
23,Nc1nonc1C(=O)NCCNCc1c(OCc2ccccc2F)ccc2ccccc12,10.1%
24,O=C(CCNC(=O)c1ccc(Br)cc1)NNC(=O)COc1ccccc1F,9.15%
25,O=C(Nc1cc(Cl)cc(Cl)c1)C(c1ccccc1)N1CCCCC1 (stereo not given),-7.46%

row,SMILES,"activity change, negative = inhibition"
1,C[C@H]1CN([C@@H](C)CO)C(=O)c2ccccc2-c2ccccc2CO[C@H]1CN(C)S(=O)(=O)c1ccccc1C#N,30.6%
2,CCN1CCN(S(=O)(=O)c2ccc(Cl)c(C(=O)Nc3ccccc3N3CCCC3)c2)CC1,48.8%
3,CO[C@@H]1CN(C)C(=O)c2cc(NC(=O)Nc3ccc(Cl)cc3)ccc2OC[C@H](C)N(C)C[C@H]1C,-19.7%
4,C[C@H](CO)N1C[C@H](C)[C@H](CN(C)S(=O)(=O)c2ccc(C#N)cc2)Oc2ncc(/C=C/c3ccccc3)cc2C1=O,16.9% [at 16 µM]
5,C[C@@H]1CN([C@H](C)CO)C(=O)c2cc(C#Cc3ccncc3)cnc2O[C@@H]1CN(C)S(=O)(=O)c1ccccc1F,-27%
6,S=c1nc[nH]c2c1[nH]c1ccc(Cl)cc12,149%
7,N#Cc1ccc(CSc2nnc(COc3ccccc3)n2-c2ccccc2)cc1,7.17%
8,C[C@H]1CN([C@@H](C)CO)C(=O)c2cc(NS(=O)(=O)c3ccc(F)cc3)ccc2O[C@H]1CN(C)S(=O)(=O)c1ccc(F)cc1,7.89%
9,CCCNC(=O)C[C@@H]1C[C@@H]2c3cc(NC(=O)Cc4ccncc4)ccc3O[C@@H]2[C@H](CO)O1,-27.5%
10,CCCNC(=O)C[C@H]1C[C@H]2c3cc(NC(=O)CN(C)C)ccc3O[C@H]2[C@H](CO)O1,-19.9% [at 16 µM]
11,CCCNC(=O)C[C@H]1C[C@H]2c3cc(NC(=O)Cc4ccncc4)ccc3O[C@H]2[C@H](CO)O1,-15.2%
12,CCCNC(=O)C[C@@H]1C[C@@H]2c3cc(NC(=O)CN(C)C)ccc3O[C@@H]2[C@H](CO)O1,48.2%
13,C[C@H]1CN([C@@H](C)CO)C(=O)Cc2cc(N(C)C)ccc2O[C@H]1CN(C)CC1CC1,11.8%
14,C[C@@H]1CN([C@@H](C)CO)C(=O)Cc2cc(NC(=O)c3ccncc3)ccc2O[C@H]1CN(C)Cc1ccc(Cl)c(Cl)c1,-39.7%
15,C[C@H](CO)N1C[C@H](C)[C@@H](CN(C)CC2CC2)Oc2ccc(NS(C)(=O)=O)cc2CC1=O,4.33%
16,Nc1ccc(S(=O)(=O)c2ccc(N3CCOCC3)c(N)c2)cc1,-17.7%
17,Cc1ccc(S(=O)(=O)N(C)C[C@H]2Oc3cc(-c4cccc(F)c4)ccc3S(=O)(=O)N([C@H](C)CO)C[C@H]2C)cc1,-33.7%
18,COc1ccccc1-c1ccc2c(c1)O[C@H](CN(C)S(=O)(=O)c1ccccc1)[C@H](C)CN([C@H](C)CO)S2(=O)=O,18.5%
19,COc1ccc2c3c([nH]c2c1)[C@H](CO)N(C(=O)Nc1cccc(F)c1)CC31CCN(S(=O)(=O)c2ccccc2)CC1,-57.4%
20,COc1ccc2c3c(n(C)c2c1)[C@@H](CO)N(C(=O)Nc1ccc(F)cc1)CC31CCN(Cc2cccc(F)c2)CC1,-2.46%
21,COc1ccc2c3c([nH]c2c1)[C@@H](CO)N(C(=O)Nc1cccc(F)c1)CC31CCN(S(=O)(=O)c2ccccc2)CC1,-99.7%
22,COc1ccc2c3c(n(C)c2c1)[C@@H](CO)N(C(=O)C1CCOCC1)CC31CCN(Cc2cccc(F)c2)CC1,-3.19%
23,CC1(C(=O)NCc2ccc3c(c2)OCO3)CCN1Cc1csc2ccccc12 (stereo not given),-11%
24,CCNC1CCC(Nc2ccnc3cc(Cl)ccc23)CC1 (stereo not given),-25.4%
25,CCCCCCc1nc2ccccc2c(=O)n1NC(=O)c1c(O)c2c(n(CC(C)C)c1=O)CCCC2,-7.39%

row,SMILES,"activity change, negative = inhibition"
1,COc1ccc(OCC(=O)Nc2cc(-c3nn(C)c(=O)c4ccccc34)ccc2OC)cc1,-23.3%
2,COc1ccc(-c2nn(C)c(=O)c3ccccc23)cc1NC(=O)COc1ccccc1,-10.9%
3,CS(=O)(=O)Nc1ccc2c(c1)[C@H]1C[C@H](CC(=O)N3CCc4ccccc4C3)O[C@H](CO)[C@H]1O2,-8.56%
4,CS(=O)(=O)Nc1ccc2c(c1)[C@H]1C[C@@H](CC(=O)NCCN3CCCCC3)O[C@@H](CO)[C@H]1O2,21%
5,CN(C)C(=O)C[C@H]1C[C@@H]2c3cc(NS(=O)(=O)c4ccc(F)cc4)ccc3O[C@@H]2[C@@H](CO)O1,-6.58%
6,CN(C)C(=O)C[C@@H]1C[C@@H]2c3cc(NS(=O)(=O)c4ccc(F)cc4)ccc3O[C@@H]2[C@@H](CO)O1,8.4%
7,CS(=O)(=O)Nc1ccc2c(c1)[C@@H]1C[C@@H](CC(=O)N3CCc4ccccc4C3)O[C@H](CO)[C@@H]1O2,41.9%
8,COc1cccc(S(=O)(=O)Nc2ccc3c(c2)[C@H]2C[C@H](CC(=O)NCc4ccc(Cl)cc4)O[C@@H](CO)[C@H]2O3)c1,0.353%
9,CN1CCN(C(=O)C[C@H]2C[C@@H]3c4cc(NS(C)(=O)=O)ccc4O[C@@H]3[C@H](CO)O2)CC1,-46%
10,O=C(C[C@@H]1C[C@H]2c3cc(NC(=O)Nc4ccc(F)cc4)ccc3O[C@H]2[C@H](CO)O1)NCC1CC1,49.9%
11,O=C(C[C@H]1C[C@@H]2c3cc(NC(=O)Nc4ccc(F)cc4)ccc3O[C@@H]2[C@@H](CO)O1)NCC1CC1,-36.8%
12,O=C(Nc1ccc(F)cc1)Nc1ccc2c(c1)[C@@H]1C[C@H](CC(=O)N3CCCCC3)O[C@@H](CO)[C@@H]1O2,-7.88%
13,O=C(Nc1ccc(F)cc1)Nc1ccc2c(c1)[C@@H]1C[C@H](CC(=O)N3CCCCC3)O[C@H](CO)[C@@H]1O2,-21.7%
14,CN(C)CC(=O)Nc1ccc2c(c1)[C@H]1C[C@H](CC(=O)NCc3cccc(F)c3)O[C@@H](CO)[C@H]1O2,-1.18%
15,COCCNC(=O)C[C@@H]1C[C@H]2c3cc(N(C)C)ccc3O[C@H]2[C@@H](CO)O1,-37%
16,O=C(C[C@@H]1C[C@H]2c3cc(NC(=O)C4CCOCC4)ccc3O[C@H]2[C@H](CO)O1)NCc1ccccc1F,10.9%
17,O=C(C[C@@H]1C[C@@H]2c3cc(NC(=O)C4CCOCC4)ccc3O[C@@H]2[C@H](CO)O1)NCc1ccccc1F,23.2%
18,O=C(C[C@H]1C[C@H]2c3cc(NS(=O)(=O)c4ccc(F)cc4)ccc3O[C@H]2[C@@H](CO)O1)NCc1ccccc1F,28%
19,O=C(C[C@H]1C[C@@H]2c3cc(NC(=O)C4CCOCC4)ccc3O[C@@H]2[C@@H](CO)O1)NCc1ccccc1F,-7.12%
20,Cc1ccc(S(=O)(=O)N(C)C[C@H]2Oc3cc(C4=CCCC4)ccc3S(=O)(=O)N([C@H](C)CO)C[C@H]2C)cc1,-41.2%
21,COc1ccc(S(=O)(=O)N(C)C[C@H]2Oc3cc(C4=CCCC4)ccc3S(=O)(=O)N([C@@H](C)CO)C[C@H]2C)cc1,5.51%
22,COc1cccc(/C=N/NC(=O)CC2C(=O)NN=C2C)c1O (stereo not given),-20%
23,COc1ccc(CCCC(=O)NCCc2ccccc2)c(C)c1,7.11%
24,CCCNC(=O)C[C@@H]1C[C@@H]2c3cc(NC(=O)Cc4ccncc4)ccc3O[C@@H]2[C@@H](CO)O1,-32.8% [at 30 µM]
25,CCCNC(=O)C[C@@H]1C[C@H]2c3cc(NC(=O)Cc4ccncc4)ccc3O[C@H]2[C@@H](CO)O1,10.9% [at 30 µM]
